# Inconclusive results are not listed. Active and inactive are the calls of the source. The call rests on the fitted dose curve; in most records, active means well fitted cell-killing curve with a large enough effect; inconclusive means small, poorly fitted or top-dose-only effect; inactive means flat fitted curve, though single readings scatter.
# Assay: Cell Viability - LYMP2-024 (AID 988); further: nearly all actives have a fitted effect of over 60% in size
# Settings: LYMP2-024 lymphoblastoid cell viability; series mostly up to 92.2 µM
# Text: NIH Chemical Genomics Center [NCGC]
# NIH Molecular Libraries Screening Centers Network [MLSCN]
# National Institutes of Environmental Health Sciences [NIEHS]
# National Toxicology Program [NTP]
# We have developed a 1536-well cell-based assay for quantitative high throughput screening (qHTS) against a number of cell lines to determine in vitro cytotoxicity of small molecules. This particular assay uses a human lymphoblastoid cell line (LYMP2-024) purchased from Coriell Institute for Medical Research.
# NCGC Assay Protocol Summary:
# The CellTiter-Glo luminescent cell viability assay (Promega) is a homogeneous method to measure the number of viable cells in culture. The end point readout of this assay is based on quantitation of intracellular ATP, an indicator of metabolic activity, using the luciferase reaction. Luciferase catalyzes the oxidation of beetle Luciferin to oxyluciferin and light in the presence of ATP. The luminescent signal is proportional to amount of ATP present.
# Using the CellTiter-Glo luminescent cell viability assay, the amount of cellular ATP was measured in the lymphoblastoid cell line with complete culture medium following compound treatment for 24 hours. The assay was performed in opaque white Kalypsys 1536-well plates. In the screen, tetraoctylammonium bromide was used as positive control. Library compounds were measured for their ability to cause acute toxicity in the cell line, as reflected by a decrease in intracellular ATP levels, in a concentration-dependent manner. […] AC50 values were determined from concentration-response data modeled with the standard Hill equation.
# qHTS protocol for CellTiter Glo lymphoblastoid cellular assay
# [Step] [Parameter] [Value] [Description]
# 1. Reagent; 5 uL; 2500 lymphoblastoid cells/well
# 2. Time; 5 hr; 37 C incubation
# 4. Controls; 23 nL; Tetraoctylammonium bromide 6.4pM to 92 uM
# 5. Time; 24 hr; 37 C incubation
# 6. Reagent; 5 uL; CellTiter Glo reagent
# 7. Time; 30 min; Room Temperature
# 8. Detection; Luminescence; Viewlux plate reader
# Keywords: cell viability, cytotoxicity, lymphoblastoid cell line, luminescence, NTPHTS, NTPHTS_NCGC, NIEHS, DSSTox, MLSMR, MLSCN, NIH Roadmap, qHTS, NCGC
row,Compound,outcome
1,CC(=O)/C=C/c1ccccc1,inactive
2,c1ccc(Nc2ccc3ccccc3c2)cc1,inactive
3,Oc1c(Cl)c(Cl)c(Cl)c(Cl)c1Cl,inactive
4,CCOC(=O)c1ccccc1N,inactive
5,CC(C)(c1ccc(OCC2CO2)cc1)c1ccc(OCC2CO2)cc1 (configuration not stated),inactive
6,O=Cc1ccccc1,inactive
7,COC(=O)c1ccccc1C(=O)OC,inactive
8,c1ccc2c(c1)-c1cccc3cccc-2c13,inactive
9,CC(C)COC(=O)c1ccccc1C(=O)OCC(C)C,inactive
10,CCOc1cc(C=O)ccc1O,inactive
11,Cc1ccccc1O,inactive
12,Oc1ccccc1Cl,inactive
